Source: PubChem BioAssay (NCATS)
The source made the active and inactive calls. The call rests on the fitted dose curve; in most records, active means well fitted curve in the direction sought with a large enough effect; inconclusive means small, poorly fitted or top-dose-only effect, or another doubt; inactive means no such curve, though single readings can be large or run the other way.

biological target: alpha-glucosidase (Oryza sativa, rice) (UniProt Q653V4); test: Counterscreen for Glucocerebrosidase Inhibitors: qHTS Assay for Rice alpha-Glucosidase at pH 5.0 (AID 997); details: rice alpha-glucosidase enzyme activity; series mostly up to 76.9 µM
Procedure, shortened: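 Endpoint fluorogenic assay at pH 5.0: compounds (0.7 nM to 77 uM) titrated against 4 nM rice enzyme and 400 uM 4-MU-alpha-glucoside for 20 min at room temperature; NaOH/glycine stop, read ex 365/em 440 nm, Hill-fitted AC50.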

Row | Compound | outcome
1 | CN1C[C@@H](C(=O)N[C@]2(C)O[C@]3(O)[C@H]4CCCN4C(=O)[C@H](Cc4ccccc4)N3C2=O)C[C@H]2c3cccc4[nH]cc(c34)C[C@@H]21 | inactive
2 | CCOC(=O)C1=C(C)NC(C)=C(C(=O)OC)[C@H]1c1cccc(Cl)c1Cl | inactive
3 | O[Si@](CCCN1CCCCC1)(c1ccc(F)cc1)C1CCCCC1 | inactive
4 | CC(=O)O[C@@H]1[C@H]([N+]2(C)CCCCC2)C[C@@H]2[C@@H]3CC[C@@H]4C[C@@H](OC(C)=O)[C@H]([N+]5(C)CCCCC5)C[C@@]4(C)[C@H]3CC[C@]21C | inactive
